# Results published in the supplement of paper PMC10681739.
# Columns and labels:
# ETS1 [1] = molecular target: T1, ETS1 (UniProt P14921); assay: ETS1 binding intensity (PBM fluorescence), ETS1 alone (arbitrary fluorescence units); higher = stronger binding; conditions: ETS1 concentration 1 nM; RUNX1 concentration 0 nM
# T1 sequence: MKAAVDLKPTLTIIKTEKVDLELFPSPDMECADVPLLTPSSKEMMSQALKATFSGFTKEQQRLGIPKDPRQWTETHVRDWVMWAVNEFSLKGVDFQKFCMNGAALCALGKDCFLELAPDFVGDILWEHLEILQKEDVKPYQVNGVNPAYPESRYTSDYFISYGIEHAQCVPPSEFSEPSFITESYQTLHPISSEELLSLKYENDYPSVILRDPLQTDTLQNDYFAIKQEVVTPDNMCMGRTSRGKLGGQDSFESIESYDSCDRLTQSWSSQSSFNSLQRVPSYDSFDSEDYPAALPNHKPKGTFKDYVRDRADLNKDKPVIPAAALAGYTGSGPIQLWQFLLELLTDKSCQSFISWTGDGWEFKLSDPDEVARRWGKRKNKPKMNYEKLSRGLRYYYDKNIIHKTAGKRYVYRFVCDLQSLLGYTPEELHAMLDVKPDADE
# RUNX1 [2] = molecular target: RUNX1 (UniProt Q01196); assay: RUNX1 binding intensity (PBM fluorescence), RUNX1 alone (arbitrary fluorescence units); higher = stronger binding; conditions: RUNX1 concentration 2 nM; ETS1 concentration 0 nM
# Sequence of RUNX1 (Q01196 whole entry): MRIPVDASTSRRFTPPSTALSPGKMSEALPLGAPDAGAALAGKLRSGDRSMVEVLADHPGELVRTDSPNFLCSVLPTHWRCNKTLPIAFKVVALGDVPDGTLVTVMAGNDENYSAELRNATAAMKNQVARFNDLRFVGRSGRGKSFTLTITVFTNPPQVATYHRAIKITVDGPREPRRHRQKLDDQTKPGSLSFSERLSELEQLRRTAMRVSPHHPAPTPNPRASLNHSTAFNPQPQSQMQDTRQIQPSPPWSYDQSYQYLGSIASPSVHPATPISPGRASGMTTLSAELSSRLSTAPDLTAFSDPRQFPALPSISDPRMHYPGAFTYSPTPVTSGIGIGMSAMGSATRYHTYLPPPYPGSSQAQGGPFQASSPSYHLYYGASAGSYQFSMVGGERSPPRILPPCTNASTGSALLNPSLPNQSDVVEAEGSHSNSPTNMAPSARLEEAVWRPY
# Procedure: (§1)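 Cooperative gcPBM on 36-bp genomic probes with neighbouring ETS1 and RUNX1 sites. Recombinant human RUNX1 (2 nM) was incubated alone or with ETS1 (25 nM) and detected with anti-RUNX1 antibody plus Alexa488 secondary. Values are medians over 4 replicate spots; the RUNX1+ETS1 data were normalised to the RUNX1-only data. The probes sit in constant array flanks that are not printed.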
# ETS1 [3] = molecular target: T1, ETS1; assay: ETS1 binding intensity (PBM fluorescence) in presence of RUNX1, normalised to ETS1-only experiment (arbitrary fluorescence units); higher = stronger binding; conditions: ETS1 concentration 1 nM; RUNX1 concentration 25 nM
# RUNX1 [4] = molecular target: RUNX1 (UniProt Q01196); assay: RUNX1 binding intensity (PBM fluorescence) in presence of ETS1, normalised to RUNX1-only experiment (arbitrary fluorescence units); higher = stronger binding; conditions: RUNX1 concentration 2 nM; ETS1 concentration 25 nM
# Procedure: as §1
# 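Throughout, for RUNX1 binding intensity (PBM fluorescence) in presence of ETS1, normalised to RUNX1-only experiment: Full-length recombinant human ETS1 or RUNX1 bound to double-stranded 36-bp genomic probes on microarrays, detected by protein-specific primary antibody and Alexa488 secondary, spot fluorescence as median of four replicate spots.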
# 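Throughout, for RUNX1 binding intensity (PBM fluorescence), RUNX1 alone: Full-length recombinant human RUNX1 bound to double-stranded 36-bp genomic probes on a high-density microarray, scored as Alexa488 fluorescence per spot via anti-RUNX1 antibody, median of four replicate spots.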
Sequence,ETS1 binding intensity (ETS1 [1]),RUNX1 binding intensity (RUNX1 [2]),ETS1 binding intensity (ETS1 [3]),RUNX1 binding intensity (RUNX1 [4])
CAAGGGAACATCCTTAAACAGCTTGTGGTATTGCTG,735,878,1060,1060
GAGATACACAGCGACATCCGCCCGCAAGAGCATGGT,823,733,1090,1280
AAACCAGAGGAAGTGGATTCCAACCACAAACCTCAC,750,1080,4210,2100
GTGGCGAAAGTGCGGATGCGAAACCGCTGGCTCGGC,587,782,1060,881
CTGCTGGCGTTCCCGGATGTGCGGTGGCGGTGCTAC,4900,753,9340,1570
GCGATCGGAGCGGAAGTGGAGCTACCGCCACCGCCG,7540,819,8910,1290
AACTTCCTCCGCGCGGGGCCACTGCTACCACAAAGG,373,1070,588,2540
CGAAACGCGTTCCCCGGAAACCGCGCCCGGCTCCGA,1810,763,3230,1090
TCCCCGGCAGCTTCCTCGCCCCGACCGCAGTGTTCC,368,1780,798,1570
TCTGGGGGAGGGGAAGGATGTGGTTTGCAGAGCGGA,873,1020,5630,1470
CCCGCGACACAAGGCGGATGTGGTACCCTCACTTGT,3250,820,5070,1200
GCATCATCACTTCCTGTTGTGGGCAGTCGTTGCCTG,3300,843,5100,2360
TCCGGAAGTGGCACTGATGGGCGCCTGCGGCGGGGG,2720,758,5500,1030
GAGCATAGCCTAGCAGGATGTGGTTAAATACATTTG,3320,747,32800,1970
AGAAGCTGCAGTCCCGGAAGCGGTTTTAGGGGGCCG,4220,725,10100,1310
AAGGTGGAAAAAGGATGTGGTTCTAAGCTGGCTTCT,887,735,1120,1020
TAAGAGATTTCCTGTAAAGGTAACCACCAGCAAAGA,522,721,714,1230
GCCACTTCCGGTCACTCCCCGCTGCGGCCTCGCGCT,7030,1190,8280,3940
GGGGAAGAGGGGAGGATGTCTGAGGTTTTAATTGTA,523,861,689,793
ACGGGGAAGAACGGAAGTGGTTTCCATGATGGTCTG,6420,831,9080,4470

Sequence,ETS1 binding intensity (ETS1 [1]),RUNX1 binding intensity (RUNX1 [2]),ETS1 binding intensity (ETS1 [3]),RUNX1 binding intensity (RUNX1 [4])
GGATTAGAACTGCTTCCTCCTGTGGTTTACCAGAAA,417,923,595,1840
CCCACTCCACTTCCGCCACCGCCGCAGCCGCCGCTG,1430,1980,1420,5930
CCGCGCACCCGGAACTACCTCCCGACCCGCATCCCC,562,1290,592,1440
GAGGCCGAAAGGAAGTTTGAGGTTAAGCACAAGATG,975,792,1900,1060
TCCAAGGCGGAAAAAACCCGCCCTAAACCGCACCCC,464,1470,1040,1460
GCTGCCGGAAAAGGCGCCGAGGTAACCGCCTCACTT,479,903,496,1020
GAAGGTTGTAGAGGAAGTGGTTTGTTCTTCCTCCTG,2670,837,4070,1640
TCTGGAGAAGCAGGATGTGGTTTGCAAGAGGCTTGC,4750,774,16700,4750
CACCTGGCCCGGACGGCTGCGGTCTGGAGGGCTGTC,386,1650,792,2050
TAGCATGTGAGCTTCCTGTGGGTTTGTGCAGCCCCA,616,708,654,1440
CTTTAAGGAGGCGGAAAAGTTAACCGCGATGGGCAG,533,996,1430,1050
GTGTTTCCTCTTTGTTTTGGGGCTGTGGTTGCCACA,414,1330,600,3180
TGTGTCACTTCCCTATCTGTTGCGGTTGTTCACTCC,409,1340,841,2930
CAACGGCGTAGCCGGAAGTCAGTGGTTTTCGCCCCA,12100,721,18200,1650
GTGACGGATATCCACCGGGCCCTGTGGTTTCCAACA,394,822,1200,986
TGGTTAGGGAGAGGGGGATGTGGTTAGGGTGAGGGA,530,1110,3960,1140
GTCAGGGGAACAGGATGTGGGTGGGAGCCAGCCCCA,4250,729,5560,2540
GCACTCATTTCCTGTCCCCTGTGGTTTAAAGGTTTT,1990,1260,4620,4770
GCACCCTTCCTGCTTCCCACAGTGTGGTATAAGAGG,412,965,475,1560
TCCGGAAGTCGGAGGAACACCCCAGCCGCCGCAGCC,1840,751,2010,988
